Compound activity: PubChem, several laboratories
Most compounds without a hit are left out; they make up all but 4.1% or so of the library.
ssDAF12 agonist – S. stercoralis DAF-12 nuclear receptor activators, primary screen, cell-based, luminescence, HEK293, GRIP1 co-expression, lit1-tk-luc. activation, % at 6.8 µM. 370,000 tested, 1% active. HEK293 ssDAF-12/GRIP1 lit1-tk-luc reporter; % of 3 µM dafachronic acid response. AID 652126, 2013. Nuclear hormone receptor DAF-12 (Strongyloides stercoralis);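 active = activation above the mean over all tested compounds plus 3 SD, cut at about 0.9% in these data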
DAX1 inh-1 – DAX1 (NR0B1) inhibitors on StAR promoter, primary screen, cell-based, luminescence, SF-1 (NR5A1), full-length DAX-1; inhibition, % at 6.8 µM; AID 652010, 2013; 370,000 tested, 1.1% active; HEK293T StAR-luciferase reporter, SF-1/DAX-1 repression relief;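 active = inhibition above the mean over all tested compounds plus 3 SD, cut at about 3.6% in these data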;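 also: higher inhibition means more luminescence from relief of DAX-1 repression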
PolyA inhibitor – polyadenylation inhibitors in yeast reporter cells, primary screen, luminescence, S. cerevisiae. S. cerevisiae SKY197-pL101 polyadenylation reporter, beta-gal luminescence; efflux-impaired pdr1/pdr3 knockout yeast; score 100 = 6 SD above DMSO. AID 1875, 2009. activity score, % at 12 µM. 300,000 tested, 0.02% active;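 active = lowest replicate activity score at least 50, where 100 means six control SD above control mean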;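 also: yeast exposed to compound for 9 h at 30 °C; higher score means more reporter readthrough which indicates perturbed polyadenylation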
DAX1 inh-2 – DAX1 (NR0B1) inhibitors, primary screen, cell-based, HEK293, Gal4-DAX1, luciferase luminescence; 340,000 tested, 0.99% active; HEK293 Gal4-DAX1 luciferase reporter; Nuclear receptor subfamily 0 group B member 1 (Homo sapiens), P51843; inhibition, % at 6.75 µM;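 active = inhibition above the mean over all tested compounds plus 3 SD, cut at about 4.2% in these data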;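 also: inhibition shows as a rise in luminescence from relieved DAX1 repression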
Target sequence (P51843 207-470 limits assumed): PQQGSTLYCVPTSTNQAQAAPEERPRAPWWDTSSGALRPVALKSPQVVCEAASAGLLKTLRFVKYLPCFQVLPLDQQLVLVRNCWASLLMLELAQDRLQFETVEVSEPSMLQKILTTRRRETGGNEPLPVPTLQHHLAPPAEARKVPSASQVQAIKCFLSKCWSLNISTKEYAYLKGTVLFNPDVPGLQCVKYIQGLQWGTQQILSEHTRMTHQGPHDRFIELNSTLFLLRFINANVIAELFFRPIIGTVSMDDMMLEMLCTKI
hcDAF-12 act – H. contortus DAF-12 nuclear receptor activators, primary screen, cell-based, luminescence, HEK293, lit1-tk-luc reporter; HEK293 hcDAF-12 lit1-tk-luc reporter; 0% DMSO, 100% Δ7-dafachronic acid; activation, % at 6.8 µM; 370,000 tested, 1.4% active; AID 652067, 2013;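 active = activation above the mean of all tested compounds plus 3 SD, cut at about 5.5% in these data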
hgDAF12 agonist – H. glycines DAF-12 receptor agonists, primary screen, cell-based, luminescence, HEK293, GAL4 fusion, UAS-luciferase. 370,000 tested, 1.8% active. activation, % at 6.8 µM. Nuclear hormone receptor DAF-12 (Heterodera glycines), GAL4 fusion. HEK293 GAL4-hgDAF12 UAS-luciferase reporter, agonist luminescence; normalized to butyrate control;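 active = activation above a cutoff set at the mean of all screened compounds plus 3 SD, cut at about 10% in these data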
DAX1 conf – DAX1 (NR0B1) inhibitors relieving SF-1 repression, confirmation, cell-based, luminescence, HEK293T, full-length DAX-1, SF-1 activated StAR promoter; shares compounds with DAX1 inh-1; HEK293T StAR-promoter luciferase reporter, SF-1/DAX-1 repression; inhibition, % at 6.8 µM; 2,400 tested, 87% active; AID 652134, 2013;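 active = inhibition above the average of every tested compound plus 3 SD, cut at about 3.8% in these data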
Target sequence (P51843 whole entry, looked up): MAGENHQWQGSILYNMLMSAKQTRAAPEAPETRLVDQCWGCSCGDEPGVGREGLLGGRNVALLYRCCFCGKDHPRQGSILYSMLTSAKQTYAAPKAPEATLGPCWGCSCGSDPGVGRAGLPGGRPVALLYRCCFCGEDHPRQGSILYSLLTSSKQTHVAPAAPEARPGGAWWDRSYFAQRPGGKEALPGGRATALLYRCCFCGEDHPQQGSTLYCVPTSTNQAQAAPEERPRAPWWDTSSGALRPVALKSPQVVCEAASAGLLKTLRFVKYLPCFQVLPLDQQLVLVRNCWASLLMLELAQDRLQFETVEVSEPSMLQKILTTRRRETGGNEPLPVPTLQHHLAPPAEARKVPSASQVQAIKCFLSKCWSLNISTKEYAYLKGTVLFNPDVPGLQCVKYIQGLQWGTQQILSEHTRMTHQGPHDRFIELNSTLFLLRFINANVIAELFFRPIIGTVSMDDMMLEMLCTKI
SF1 mutant ctr – StAR reporter signal changes without DAX1, counter-screen for DAX1 inhibitor project, cell-based, luminescence, AF-2 mutant SF-1, transactivation; AID 652136, 2013; 2,400 tested, 78% active; shares compounds with DAX1 inh-1; inhibition, % at 6.8 µM; HEK293 StAR-luciferase, SF-1 AF2 mutant;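 active = inhibition above the mean of all tested compounds plus 3 SD, cut at about 3% in these data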
LXRb hcDAF ctr – LXR agonists, Gal4 luciferase reporter, confirmation, counter-screen for hcDAF-12 agonist project, cell-based, luminescence, HEK293, H. contortus campaign; shares compounds with hcDAF-12 act; HEK293 Gal4-LXR tk-luc reporter, 24 h; normalized: DMSO 0%, positive control 100%; activation, % at 6.8 µM; 3,400 tested, under 10 active; AID 743027, 2013;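 active = mean percent activation of the reporter above a cutoff set as the average over tested compounds plus their standard deviation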
hcDAF12 conf – H. contortus DAF-12 receptor agonists, confirmation, cell-based, luminescence, HEK293, lit1-tk-luc, triplicate. activation, % at 6.8 µM. AID 743032, 2013. 3,400 tested, 61% active. HEK293 hcDAF-12 lit1-tk-luc reporter; % of Δ7-dafachronic acid response. shares compounds with hcDAF-12 act;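 active = mean activation across triplicate tests above the threshold derived from the earlier primary screen, cut at about 5.5% in these data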
hgDAF12 conf – H. glycines DAF-12 receptor agonists, confirmation, cell-based, luminescence, HEK293, GAL4-LBD fusion. activation, % at 6.8 µM. 3,300 tested, 80% active. HEK293 GAL4-hgDAF12 luciferase reporter, agonist mode; percent of butyrate response. shares compounds with hgDAF12 agonist;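 active = mean activation over triplicate wells above the hit cutoff derived from the earlier primary screen, cut at about 11% in these data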
LXRb DAF12 ctr – LXR agonists, Gal4 luciferase reporter, confirmation, counter-screen for hgDAF-12 agonist project, cell-based, luminescence, HEK293, H. glycines campaign; 3,300 tested, under 10 active; 24 h; activation, % at 6.8 µM; shares compounds with hgDAF12 agonist;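 active = mean activation of the triplicate above a set limit carried over from the primary screen, none filed active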
Of the large screens only hits and unclear results are named; the others gave an inactive call (follow-up assays come after a bar, where shown).

Cc1ccnc(NC(=O)C2CC(=O)N(c3ccc4c(c3)OCCO4)C2)c1 (stereo not given)	DAX1 inh-1 12, hgDAF12 agonist 15 | DAX1 conf 12 | SF1 mutant ctr 6.2 | hgDAF12 conf 16 | LXRb DAF12 ctr inactive
O=S1(=O)N[C@H](Cc2ccccc2)COc2cc(N3CCCC3)ccc21	none (no result: PolyA inhibitor, DAX1 inh-2)
CCCCCc1nnc(NC(=O)C2=COCCO2)s1	ssDAF12 agonist 1.9, DAX1 inh-1 11, hcDAF-12 act 9.0, hgDAF12 agonist 20 | DAX1 conf 10 | SF1 mutant ctr 5.0 | LXRb hcDAF ctr inactive | hcDAF12 conf 8.0 | hgDAF12 conf 14 | LXRb DAF12 ctr inactive
Cc1ccc(C(=O)C(C)OC(=O)c2ccccc2[N+](=O)[O-])cc1 (stereo not given)	DAX1 inh-1 6.1, hgDAF12 agonist 18 | DAX1 conf 15 | SF1 mutant ctr 9.8 | hgDAF12 conf 15 | LXRb DAF12 ctr inactive
Cc1ccc(NCc2nc3ccccc3n2C)cc1	ssDAF12 agonist 3.5, DAX1 inh-1 6.3, hcDAF-12 act 15, hgDAF12 agonist 14 | DAX1 conf 15 | SF1 mutant ctr 8.2 | LXRb hcDAF ctr inactive | hcDAF12 conf 17 | hgDAF12 conf 18 | LXRb DAF12 ctr inactive
CC(NC(=O)c1c(N)[nH]c(C(=O)c2ccc(Cl)cc2)c1-c1ccc(Br)cc1)c1cccc2ccccc12 (stereo not given)	none (no result: PolyA inhibitor, DAX1 inh-2)
CCC1Sc2ccc(S(=O)(=O)CCC(=O)Nc3cc(C)ccn3)cc2NC1=O (stereo not given)	none
Cc1cccc(NC(=O)c2cnc3scc(C)n3c2=O)c1	none
CC(=O)Nc1ccc2nc(-c3ccccc3)cn2c1	DAX1 inh-1 6.0, hgDAF12 agonist 21 | DAX1 conf 10.0 | SF1 mutant ctr 6.6 | hgDAF12 conf 17 | LXRb DAF12 ctr inactive
c1ccc(-c2csc(CN3CCCCC3)n2)cc1	ssDAF12 agonist 0.9, DAX1 inh-1 5.3, hcDAF-12 act 7.1, hgDAF12 agonist 19 (no result: PolyA inhibitor) | DAX1 conf 8.2 | SF1 mutant ctr 4.8 | LXRb hcDAF ctr inactive | hcDAF12 conf 9.2 | hgDAF12 conf 18 | LXRb DAF12 ctr inactive
CC(=O)c1ccc(NC(=O)CN2CCCCCC2)cc1	none
O=C(N=Nc1c(O)[nH]c2ccccc12)Nc1ccccc1	ssDAF12 agonist 1.2, DAX1 inh-1 5.5, DAX1 inh-2 5.6, hgDAF12 agonist 17 (no result: PolyA inhibitor) | DAX1 conf 16 | SF1 mutant ctr 7.1 | hgDAF12 conf 13 | LXRb DAF12 ctr inactive
CC(C)(C)OC(=O)N1CCC2CCN(CCc3ccccc3)CC21 (stereo not given)	none (no result: PolyA inhibitor, DAX1 inh-2)
O=C(Nc1ccc([N+](=O)[O-])cc1)C(=O)Nc1cccc(C(=O)O)c1	ssDAF12 agonist 2.7, DAX1 inh-1 5.4, hcDAF-12 act 11.4, hgDAF12 agonist 13.2 | DAX1 conf 11.9 | SF1 mutant ctr 8.5 | LXRb hcDAF ctr inactive | hcDAF12 conf 25.4
Cc1ccc(S(=O)(=O)NC(=O)c2cc(C)n(-c3ccccc3)c2C)cc1	none
O=C(Nc1ccc(Cl)cc1)c1ccc(Br)cc1F	DAX1 inh-1 7.5, hcDAF-12 act 9.6, hgDAF12 agonist 18 | DAX1 conf 11 | SF1 mutant ctr 7.5 | LXRb hcDAF ctr inactive | hcDAF12 conf inactive | hgDAF12 conf 20 | LXRb DAF12 ctr inactive
CN(CC(=O)Nc1ccc(F)cc1[N+](=O)[O-])C1CCS(=O)(=O)C1 (stereo not given)	none (no result: PolyA inhibitor)
CC(=NNc1cc(C)c2cc(C)ccc2n1)c1ccccn1	none (no result: PolyA inhibitor, DAX1 inh-2)
O=C(CSc1nnc(-c2cccnc2)o1)Nc1ccccc1F	DAX1 inh-1 8.4, hgDAF12 agonist 14 | DAX1 conf 11 | SF1 mutant ctr 4.4 | hgDAF12 conf 12 | LXRb DAF12 ctr inactive
Cn1nccc1C(=O)Nc1ccc(Cl)cc1	none
COc1ccccc1N1CCN(/N=C/c2cc(OC)c(OC)c(OC)c2)CC1	none
Cc1noc(C)c1COC(=O)c1cc2c(C)nn(-c3ccc(F)cc3)c2s1	none
C/C(=N\NC(=O)c1cccs1)c1cccnc1	DAX1 inh-1 5.5, hcDAF-12 act 8.4, hgDAF12 agonist 25 | DAX1 conf inactive | SF1 mutant ctr inactive | LXRb hcDAF ctr inactive | hcDAF12 conf inactive | hgDAF12 conf inactive | LXRb DAF12 ctr inactive
CCNc1ncnc2c1cnn2C1CCCO1 (stereo not given)	none (no result: PolyA inhibitor)
